# Test results reported in PubChem BioAssay (NCI).
# Compounds without any hit were thinned out: in the full panel of roughly 79,000, 15% have a hit. A number with no mark means an inactive call. Activity calls are given as the source filed them. Cut-off read from the data, not from the text of the source: active = growth inhibition above about 70%; inactive = the rest.
# What was measured:
# [1] = NCI Yeast Anticancer Drug Screen. Data for the rad50 strain (AID 155);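 note: 0% = growth of vehicle-only cultures of the same strain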; conditions: S. cerevisiae rad50 strain growth inhibition; at 50.0 µM; hits give high values
# How it was run: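 Cells are treated with compound, grown, and their growth is then scored against vehicle-only cultures of the same repair-deficient yeast strain.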
# [2] = NCI Yeast Anticancer Drug Screen. Data for the mec2-1 strain (AID 157); conditions: S. cerevisiae mec2-1 strain, at 50.0 µM, hits give high values
# How it was run: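 Growth inhibition is read against vehicle-treated controls after compound exposure of the mec2-1 yeast strain, which is defective in DNA damage repair or cell cycle control.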
# [3] = NCI Yeast Anticancer Drug Screen. Data for the sgs1 mgt1 strain (AID 161);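 note: 0% = growth of cultures given vehicle only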; conditions: S. cerevisiae sgs1 mgt1 strain, at 50.0 µM, hits give high values
# How it was run: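 Compounds are added to genetically altered yeast, and growth is compared with cultures given vehicle alone to give percent inhibition.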
# [4] = NCI Yeast Anticancer Drug Screen. Data for the cln2 rad14 strain (AID 165);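 note: 0% = growth equal to vehicle treated cultures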; conditions: S. cerevisiae cln2 rad14 strain, at 50.0 µM, hits give high values
# How it was run: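 Growth inhibition, relative to vehicle-treated controls, is the read-out. The test organism is a yeast strain with defined genetic alterations, cln2 rad14.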
# [5] = NCI Yeast Anticancer Drug Screen. Data for the bub3 strain (AID 167); conditions: S. cerevisiae bub3 mutant strain, at 50.0 µM, hits give high values
# How it was run: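 Part of a panel of yeast mutants defective in DNA damage repair or cell cycle regulation. Each strain is grown with compound, and inhibition is calculated relative to solvent-treated cultures.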
# [6] = NCI Yeast Anticancer Drug Screen. Data for the mlh1 rad18 strain (AID 175); conditions: S. cerevisiae mlh1 rad18 strain growth inhibition; at 50.0 µM; hits give high values
# How it was run: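 Cells of a genetically altered yeast strain, deficient in DNA damage repair, were treated with compound. Their growth was then compared with that of vehicle-treated cultures to give inhibition.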
SMILES,growth inhibition [1],growth inhibition [2],growth inhibition [3],growth inhibition [4] [%],growth inhibition [5],growth inhibition [6]
Cc1nn(-c2ccccc2)nc1C(=O)Nc1ccc2[nH]ncc2c1,-39.2%,-48.1%,-8.95%,-15.8,-22.9%,-24.6%
CCCCCCCCCCCCCCCCC(C)=O,2.2%,20.6%,5%,-16.6,21.9%,-11.7%
CCNC(CC1CCCCC1)C(=O)O (stereo not drawn),-6.15%,7.5%,-1.8%,14.2,13.2%,6.35%
COC(=O)c1cc2ccc(O)c(O)c2cn1,41.1%,25.8%,60.3%,18.9,62.4%,24.9%
COc1ncnc2c(NC3OC(CO)C(O)C3O)ncnc12 (stereo not drawn),7.2%,-6.5%,-5.4%,12.4,-9.2%,-9.3%
CCCCCCCCCC(=O)OC,-24.1%,-16.9%,8.4%,-12.8,-0.25%,6.2%
CC(C)C(=O)NCCc1ccccc1,0%,0.45%,-3.15%,-26.6,-0.45%,2.95%
CN1CCC(Cl)(C(=O)c2ccccc2)CC1,26.2%,4.35%,25.6%,-9.5,5%,8.25%
O=[N+]([O-])C1C2CCC(C2)C1c1ccccc1 (stereo not drawn),9.55%,-3.75%,-0.55%,-2.05,14.9%,-0.2%
Cc1nc(/C=C2\C(=O)C=Cc3ccccc32)c(O)o1,7.85%,-6.3%,8.35%,-63,16%,0.3%
CS(=O)(=O)C(c1nc2n(c1O)/C(=N/C(=O)Nc1ccc(Cl)cc1)N=N2)c1nc2n(c1O)/C(=N/C(=O)Nc1ccc(Cl)cc1)N=N2,-14.9%,4.5%,-8.5%,-16.3,1.3%,-1.15%
CC(=O)N1CCNC(c2ccccc2)C1(C)C (stereo not drawn),-3.05%,-6.95%,-11.3%,-9.3,-13.4%,3.85%
CSc1nc(SC)c(Nc2cccc(C)c2)c(SC)n1,-8.65%,7.7%,4.2%,-38,21.8%,-0.3%
CCOC(=O)C(C)(Br)C(Br)c1ccc([N+](=O)[O-])cc1 (stereo not drawn),96.8% (active),93.2% (active),96.9% (active),42.7,80.9% (active),97% (active)
O=C1CCSSCCC(=O)NCCCN1,1%,-5.3%,-24.4%,15.2,-24.1%,-6.3%
N#Cc1ccc(/C=C2\Cc3ccccc3C2=O)cc1,-30.6%,-29.7%,-35%,9.5,-18.8%,3.5%
Cc1ccc(S(=O)(=O)OC(F)(F)C(F)(F)F)cc1,7.8%,5.05%,7.95%,-8.15,-4.05%,5.5%
COc1cccc2c1C(c1ccc3ccccc3c1)OC2=O (stereo not drawn),-22.2%,-11.4%,-27.6%,12.8,-25.4%,-15.5%
COC(=O)c1nc(N)nc(C(=O)OC)c1C(=O)/C=C/c1ccccc1,-4.2%,-8.5%,-21.5%,-16.1,-26.4%,-17.6%

SMILES,growth inhibition [1],growth inhibition [2],growth inhibition [3],growth inhibition [4] [%],growth inhibition [5],growth inhibition [6]
CCOC(=O)C(CS(=O)(=O)N(CC)CC)NC(=O)c1ccccc1 (stereo not drawn),-1.4%,-10.6%,2.9%,-10.8,5.15%,-18.6%
COc1ccc(C(O)C(C)C(O)(C(F)(F)F)C(F)(F)F)cc1 (stereo not drawn),70.5% (active),67.7%,89.3% (active),63.8,72.7% (active),90% (active)
CCCc1cc(=O)oc2c3c(c4c(c12)OC(C)(C)CC4)O[C@H](C)C(C)C3O (stereo partly drawn),24.8%,11.6%,11.6%,26.1,47.6%,35%
COc1nc(NC2OCC(O)C(O)C2O)c(NC2OCC(O)C(O)C2O)c(=O)n1C (stereo not drawn),-7.5%,-1.7%,-11.6%,22.5,-31.1%,-12.2%
CCOC(=O)C1C(=O)N(O)c2cnccc21 (stereo not drawn),-1.9%,-16.6%,-12.5%,-12.2,15%,8.35%
CCCCCCCCOC(=O)C1(O)CCCCC1,14.6%,28.4%,16.1%,4.2,17.6%,36.1%
CN1C(=O)c2cnc3ccccc3c2C1(O)c1ccccc1 (stereo not drawn),-1.75%,1.35%,2.4%,5.25,0%,3.9%
COC12CC3C4CCC5CC(O)CCC5(C)C4CCC3(C)C1C(C)C1(CCC(C)CO1)O2 (stereo not drawn),33.6%,8.7%,13.1%,19.8,1.05%,-0.4%
C1CCCNCCNCCNCC1,-4.4%,-17.1%,-18.9%,16.1,-20.8%,19.1%
O=C(O)O.O=C(O)O.O=C(O)O.[Co],-9.35%,38.3%,-2.75%,-11.6,8.65%,-5.05%
Cc1cc(Cl)ccc1OCC(=O)OCC(C)(C)[N+](=O)[O-],6.05%,19.1%,20.4%,-80.2,36.6%,33.7%
Cc1cccc(C(=O)OCc2ccccc2CN2CCCC2)c1,1.5%,-7.75%,-10.1%,2.85,-2.05%,-1.45%
COC(=O)C1(F)C(=O)NC(=O)NC1OC (stereo not drawn),35.5%,16.6%,56.4%,10.3,11.7%,31%
CCCCC1OCCOC1C1COCCO1 (stereo not drawn),-7.25%,-21.9%,-10.8%,-6,2.55%,6.7%
CCOC(=O)C1=C(C)Oc2cc3c(cc2C1c1cc(OC)c(O)c(OC)c1)OCO3 (stereo not drawn),33.8%,1.65%,38.5%,9.75,27.4%,50.5%
COC(=O)c1sc(N2CCCC2)nc1N,-4.95%,9.95%,6.4%,-1.3,11.4%,-1.85%
NNc1ccc(C(=O)O)cc1,-3.6%,12.1%,-2.1%,11,-2.35%,-4.9%
COc1ccc(CC(O)CN2CCC(CCN)CC2)cc1 (stereo not drawn),-19.8%,-7.45%,-12.2%,-47.9,23.6%,-5.65%
Cc1cc(O)c(C(C)C)cc1S(=O)(=O)O,0.7%,0.2%,3.75%,-1.5,3.25%,5.15%
